MCF10A rerep – inducers of DNA re-replication in MCF 10A breast cells; MCF 10A DNA re-replication, Hoechst nuclear intensity, 48 h; Potency, µM (doses to about 46.1 µM), for inactives: at the highest dose activity, positive = re-replication, actives largely listed as activators; actives 2.9% (n = 350,000); note: % of control where 0% means no effect; nearly all actives have a fitted effect of over 50% in size
ELG1 DNA repair – ELG1-dependent DNA repair inhibition; HEK293T ELG1-luciferase reporter, luminescence, 16 h; DNA damage induced by 5-fluorouridine; Potency, µM (top dose mostly 46.1 µM), for the others: top-dose activity change, negative = inhibition, usual class: inhibitors; actives 2.3% (n = 330,000); note: % is set by controls: 0 for no effect and ±100 for the full control effect; nearly all actives have a fitted effect of over 55% in size
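5-Fluorouridine DNA damage + compound/DMSO, 2,000 cells/well, 16 h, 37 °C/5% CO2. ONE-Glo, 30 min RT, luminescence. Readout = decrease in reporter signal.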
SW480 rereplic – DNA re-replication induction in SW480 cells; Potency, µM (series often up to 46.1 µM), for inactives: top-dose re-replication activation, hits mostly activators; SW480 DNA re-replication, Hoechst DNA content imaging, 48 h; actives 1.8% (n = 340,000); note: % of control where 0% means no effect; nearly all actives have a fitted effect of over 55% in size
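SW480 cells exposed to compounds for 48 hr at 37 C, 5% CO2, then Hoechst-stained 40 min. Nuclear DNA content imaged by fluorescence scanning (405 nm excitation, 500-530 nm emission); re-replication scored as increased high-intensity nuclei.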
KB-V1 cytotox – KB-V1 MDR subline cytotoxicity; KB-V1 MDR cells viability, CellTiter-Glo, 72 h; Potency, µM (series often up to 46.1 µM), usual class: cytotoxic; actives 3.4% (n = 400,000); AID 1347076; note: % is set by controls: 0 for no effect and ±100 for the full control effect; nearly all actives have a fitted effect of over 60% in size
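Following 72 h at 37 degrees C with compound, KB-V1 cell viability was read by CellTiter-Glo luminescence, medium being phenol-red-free DMEM plus 10% FBS; concentration-response parameters came from normalized, curve-fitted qHTS data.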
KB-3-1 cytotox – kills parental KB-3-1 adenocarcinoma cells; KB-3-1 viability, CellTiter-Glo ATP luminescence, 72 h; Potency, µM (titrated, usually from 46.1 µM), usual class: cytotoxic; actives 1.4% (n = 400,000); note: % is set by controls: 0 for no effect and ±100 for the full control effect; nearly all actives have a fitted effect of over 60% in size
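Cytotoxicity in the drug-sensitive parental line KB-3-1 was scored as loss of CellTiter-Glo luminescence following 72 h incubation with compound. Values come from curve fitting of normalized concentration-response data.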
* = called active by the depositor; i = inactive; ? = inconclusive; . = not tested or not shown; [ ] = dose if it differs, or a comment. Only some compounds are listed: those with a hit (about 8.2% of all), similar ones and a draw of the others. Calls come from the whole dose curve; as a rule, active = well fitted curve in the direction sought with a large enough effect; inconclusive = small, poorly fitted or top-dose-only effect, or another doubt; inactive = no such curve, though single readings can be large; an effect the other way counts as inactive or inconclusive. Potency is the fitted concentration of half-maximal effect.

SMILES	MCF10A rerep	ELG1 DNA repair	SW480 rereplic	KB-V1 cytotox	KB-3-1 cytotox
COc1ccccc1CCNC(=O)C(=O)NCC1OCCCN1S(=O)(=O)c1cc(C)ccc1C (centres undefined)	11.0%	20.6µM*	4.5%	?	i
c1ccc(OCCn2c(-c3ccco3)nc3ccccc32)cc1	-1.1%	?	10.0%	i	i
Cc1ccc(OC(F)F)c(NC(=O)Nc2cccc(C(F)(F)F)c2)c1	?	?	11.2µM*	?	?
CCN(CC)S(=O)(=O)c1ccc(-c2csc(=Nc3cccc(C(F)(F)F)c3)n2Cc2ccc3c(c2)OCO3)cc1	.	.	.	i	i
COc1cccc(N=c2oc3ccccc3cc2-c2nc3ccccc3[nH]2)c1	11.2%	?	18.6%	18.4µM*	i
O=C(Cc1ccc(Cl)cc1)Nc1ncc([N+](=O)[O-])s1	?	?	-4.5%	?	i
Cc1ccc(C(=O)Nc2ncc(C)s2)o1	20.4%	?	-10.8%	i	i
CC(=O)NC(C)(CC(=O)c1ccccc1)c1ccccc1 (centres undefined)	-3.2%	.	-3.7%	i	i
C=C1C(=O)[C@@]23[C@H](O)C[C@@H]4C(C)(C)CC[C@H](O)[C@]4(C)[C@@H]2C[C@H](O)[C@@H]1[C@H]3O	6.51µM*	16.4µM*	2.59µM*	?	?
CCOC(=O)c1nnc(-c2ccc(C)cc2)nc1Sc1ccc(Cl)cc1	-1.8%	7.5%	-6.7%	i	i
Cc1ccc([C@@H]2C[C@H]3[C@@H](CN2S(=O)(=O)c2ccc(Cl)cc2)C(=O)C[C@@H](c2cccc(Cl)c2)N3S(=O)(=O)c2ccc(C)cc2)cc1	.	.	.	i	i
O=C(/C=C/c1ccco1)Nc1ccc(Oc2ccc(Cl)cc2)cc1	4.61µM*	-26.6%	?	?	5.8µM*
O=C(C1CCN(S(=O)(=O)c2c(Cl)cccc2Cl)CC1)N1CCCCCCC1	0.3%	?	4.11µM*	i	i
CC(C)(c1ccccc1)c1ccc(OCCCNCCO)cc1	?	0.6%	-14.0%	?	?
CCOC(=O)c1sc2ccccc2c1S(=O)(=O)Nc1ccc(OC)c(Cl)c1	.	.	.	i	i
N#CCCn1cc(/C=N/O)c(-c2ccc(Cl)cc2)n1	9.9%	-4.4%	1.6%	i	i
CCSc1nc(-c2ccccc2)nc(C(Cl)Cl)n1	11.6µM*	18.4µM*	23.3%	i	5.17µM*
O=c1c2ccc([N+](=O)[O-])cc2ncn1Cc1ccccc1C(F)(F)F	5.0%	4.6%	-2.1%	?	i
Cc1cccc(N(C)c2nc3ccc(C(=O)c4ccccc4)cc3n3c(C)nnc23)c1	.	.	.	?	i
O=C(/C=C/c1ccco1)Oc1cc(Br)cc(/C=N/NC(=O)c2ccccc2O)c1	?	?	0.731µM*	?	?
Cc1ccc(/C=C2\CCC(C3CCCC3)C2=O)cc1 (centres undefined)	-0.6%	?	-5.3%	i	i
COc1ccccc1-c1noc2c1C(=O)N(Cc1cn(-c3ccccc3)nn1)CC2	.	.	.	i	?
NS(=O)(=O)c1ccc(N=Nc2c(-c3ccccc3)[nH]n(-c3nc(-c4ccccc4)cs3)c2=O)cc1	?	5.17µM*	2.91µM*	20.6µM*	?
COc1ccccc1N1CCN(/N=C(\C)c2ccccc2O)CC1	-0.2%	-0.7%	0.6%	i	i
Cc1cccc(CSc2ncc(CO)n2Cc2ccc(F)cc2)c1	.	.	.	i	i
SMILES	MCF10A rerep	ELG1 DNA repair	SW480 rereplic	KB-V1 cytotox	KB-3-1 cytotox
Cc1ccc(C2(C)NC(=O)N(CC(=O)NCc3cccc(Cl)c3)C2=O)cc1 (centres undefined)	-22.1%	8.3%	-10.6%	i	i
Nc1c(C(=O)Nc2ccccc2)c2nc3ccccc3nc2n1-c1ccc(O)cc1	14.6µM*	?	7.31µM*	i	i
CC(C)(C)n1nnnc1C(c1cccc(C(F)(F)F)c1)N1CCC(O)CC1 (centres undefined)	11.0%	37.7%	-14.9%	i	0.0046µM*
CCOc1ccc(Br)cc1S(=O)(=O)NC1CC(C)(C)NC(C)(C)C1	12.8%	7.5%	0.517µM*	i	i
O=C(Nc1ccc(F)cc1)Nc1nnc(Cc2ccccc2F)s1	2.0%	-8.6%	0.6%	18.4µM*	i
Cc1ccc(NC(=O)c2ccc(-n3nncc3-c3ccccc3)cc2)cc1	.	.	.	i	i
Cc1c(/C=N/NC(=O)CNc2ccccc2)c2ccccn2c1C(=O)c1ccccc1	?	?	-13.6%	3.66µM*	?
CC1(C)CC(Cc2ccccc2C(F)(F)F)N(C(=O)OC(C)(C)C)C1 (centres undefined)	.	.	.	i	i
O=C1CC(c2ccc(Br)cc2)c2c(ccc3ccccc23)N1 (centres undefined)	.	.	.	i	i
O=C(NNC(=O)C12CC3CC(CC(O)(C3)C1)C2)c1ccccc1O	2.7%	-3.2%	16.4µM*	i	?
O=C(CN1CCCC1)Nc1ccccc1Cl	0.6%	0.0%	-6.7%	i	i
Cc1[nH]c2ccccc2c1C(=O)C(=O)Nc1ccc2c(c1)OCCO2	1.0%	?	3.8%	i	i
O=C(CN1CCN(C(c2ccccc2)c2ccccc2)CC1)NC(=O)NCc1ccco1	5.1%	0.0%	?	2.31µM*	i
CCn1c(C)nc2cc(C(=O)N/N=C/c3ccc(O)c(O)c3O)ccc21	23.9%	?	-2.4%	i	i
C/C(=N\Nc1ccc([N+](=O)[O-])cc1)c1ccc(O)cc1	14.6µM*	?	23.1µM*	i	i
CN(c1cccc(Cl)c1)S(=O)(=O)c1cccc(C(=O)Nc2nc3ccccc3[nH]2)c1	8.2µM*	?	?	?	14.6µM*
CCCNC(=O)C1(C)CCN(C(=O)/C=C/c2ccccc2)C1 (centres undefined)	.	.	.	i	i
CCOc1ccc(S(=O)(=O)N2CCN(C(=O)C3CSC4(C)CCC(=O)N34)CC2)cc1 (centres undefined)	1.4%	-2.3%	-0.5%	?	i
Cc1cc(C)c(C#N)c(OCC(=O)c2ccc(Br)cc2)n1	?	-3.0%	?	5.8µM*	i
COc1ccccc1CNC(=O)CN1C(=O)CCc2cc(S(=O)(=O)N3CCCCC3)ccc21	.	.	.	i	i
COc1ccc(C=NNC(=S)Nc2ccc(F)cc2)cc1OC	6.1%	.	-4.1%	i	i
Cc1ccc(C)c2nc(Cl)c(C3NC(=O)c4ccccc4N3)cc12 (centres undefined)	?	?	2.9%	?	?

Screening data deposited in PubChem BioAssay by National Center for Advancing Translational Sciences (NCATS).
